MITF inh: blocks human microphthalmia-associated transcription factor | O75030 | AlphaScreen MITF homodimerization, bead proximity signal | inhibition, % at 2.6 µM | 650,000 tested, 0.91% active | AID 1259374; in the data active = inhibition above about 50%
FBW7 activator: activators of human E3 ligase FBW7; Q969H0; AlphaScreen FBW7–phospho-cyclin E peptide binding, activator screen; normalized activity (activation), % at 26.1 µM; 650,000 tested, 0.13% active; AID 1259310; in the data active = normalized activity above about 1.9%;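 also: purified mutant Fbw7 with reduced substrate affinity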
GPR151 ag: human GPR151 activation; Q8TDV0; PathHunter beta-arrestin GPR151 cells, luminescence; activation, % at 11.2 µM; 650,000 tested, 1% active; AID 1508602; in the data active = activation above about 4.9%
Target sequence (Q8TDV0 whole entry, looked up): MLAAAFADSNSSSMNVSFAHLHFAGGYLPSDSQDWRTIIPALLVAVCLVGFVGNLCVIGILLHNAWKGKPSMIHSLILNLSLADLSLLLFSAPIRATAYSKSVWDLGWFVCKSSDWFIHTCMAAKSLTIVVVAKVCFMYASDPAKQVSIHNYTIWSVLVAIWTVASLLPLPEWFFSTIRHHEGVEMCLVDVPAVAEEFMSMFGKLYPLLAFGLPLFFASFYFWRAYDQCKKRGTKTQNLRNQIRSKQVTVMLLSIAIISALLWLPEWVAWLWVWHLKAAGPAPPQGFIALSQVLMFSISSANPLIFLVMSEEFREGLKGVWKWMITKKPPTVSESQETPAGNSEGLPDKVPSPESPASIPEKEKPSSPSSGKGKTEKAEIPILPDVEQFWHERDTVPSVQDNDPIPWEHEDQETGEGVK
TEAD-YAP inh: TEAD-YAP interaction inhibition. inhibition, % at 9.12 µM. AID 1259422. 640,000 tested, 1.4% active. HEK-TIYL cells, TEAD-Gal4/YAP UAS-luciferase luminescence; in the data active = inhibition above about 32%
A number is an active result; 0 = inactive. Shown are actives, neighbours in structure and some others; about 3.5% of the full set was active somewhere.

SMILES	MITF inh	FBW7 activator	GPR151 ag	TEAD-YAP inh
Cc1ccsc1-c1nc(CSCC(=O)N2CCCC2)c(C)o1	0	0	0	46
Cc1cc(C2C(=O)c3ccccc3C2=O)nc2ccccc12	0	0	0	49
Cc1ccccc1-c1nc2cc(NC(=O)c3cc([N+](=O)[O-])ccc3Cl)ccc2o1	0	0	0	33
O=C1CCCN1CCCNc1nc(NCCN2CCOCC2)nc2c1ncn2-c1ccsc1	0	0	0	0
COCC(=O)Nc1ccc(C(C)=O)cc1	0	0	0	0
COCCCNC(=O)c1cnc(N2CCN(c3ccccc3OC)CC2)c2ccccc12	0	0	0	37.9
COc1cccc2cc(C(=O)NCc3cccc(Cl)c3)c(=Nc3ccc(C(=O)O)cc3)oc12	0	0	0	35
O=C(Cn1ncc2c(=O)oc3ccccc3c21)N1CCN(c2ccccc2)CC1	0	0	0	0
COc1cc(Br)cc(/C=N/NC(=O)c2cccc(Br)c2)c1O	0	0	0	35
Cc1nnc(-c2ccc(N3CCc4ccccc4C3)c([N+](=O)[O-])c2)o1	0	0	0	45.3
CCOC(=O)c1ccc(NC(=O)c2ccc(Cl)c(S(=O)(=O)N3CCOCC3)c2)cc1	0	0	0	73
O=C(Nc1nc(-c2ccccc2)cs1)c1cc([N+](=O)[O-])ccc1Br	0	0	0	0
CCc1ccc(C2=CC(c3cc(OC)c(OC)c(OC)c3)n3ncnc3N2)cc1 (stereo not given)	0	0	0	65
Cc1ccc(C)c(Cn2c(CCNC(=O)CCC(C)O)nc3ccccc32)c1 (stereo not given)	0	0	0	0
Cc1ccc(-c2noc(CN(C(C)C)S(=O)(=O)c3ccccc3[N+](=O)[O-])n2)cc1	0	0	0	0
O=C(NCc1ccccc1)N1CCN(Cc2nc3ccccc3[nH]2)CC1	0	0	0	0
COc1cccc(-c2nn(C)c3sc(C(=O)N4CCN(c5ccccn5)CC4)cc23)c1	0	0	0	35.3
COC(=O)COc1ccc2c(=O)c(Oc3ccc(F)cc3)c(C)oc2c1C	0	0	0	0
CC(C)(C)c1ccc(C(=O)Nc2sccc2C(N)=O)cc1	0	0	0	69
CCC(=O)Nc1nc(-c2cccc(Br)c2)cs1	0	0	0	0
Nc1ccc(Oc2cc(Oc3ccc(F)cc3)cc([N+](=O)[O-])c2)cc1	0	0	0	0
COc1ccc(-n2c(=O)c3c(n4c(SCC(N)=O)nnc24)-c2ccccc2CC32CCCCC2)cc1	0	0	0	0
O=C(CSc1nnc(-c2cccnc2)o1)c1ccc2ccccc2c1	0	0	0	0
O=C(c1ccc(Nc2nccc(-c3cncc(N4CCOCC4)c3)n2)cc1)N1CCOCC1	0	0	0	51.5
O=C1NC(=O)N(C2CCCCC2)C(=O)/C1=C/c1cnc(-c2ccccc2)nc1	0	0	0	0
SMILES	MITF inh	FBW7 activator	GPR151 ag	TEAD-YAP inh
Fc1cccc(Nc2nc(NCC3CCCO3)c3ccccc3n2)c1 (stereo not given)	0	0	0	44.6
CC(C)(C)c1ccc(-c2nc(-c3ccc(Br)cc3)no2)cc1	0	0	0	0
Cc1cc(NCCc2ccc(O)cc2)nc(Nc2cccc(N(C)C)c2)n1	0	0	0	0
Cc1nc2ncccn2c1-c1csc(Nc2ccc(Cl)cc2)n1	0	0	0	54.3
CCCNc1nc(Nc2ccc3ncccc3c2)nc2c1ncn2-c1ccccc1	0	0	0	34.4
O=C(Cn1ncc2c(=O)oc3ccccc3c21)N1CCN(c2cccc(Cl)c2)CC1	0	0	0	41
COc1cc(Nc2nc(Nc3cnccn3)nc3c2ncn3C(C)C)cc(OC)c1OC	0	0	0	47
N#Cc1c(NCCN)nc(-c2ccco2)c2c1CCCC2	0	0	0	34
COc1ccc(OC)c(CNCc2ccco2)c1	0	0	0	0
c1ccc(Cc2ccccc2OCCCCNCCN2CCOCC2)cc1	0	0	0	0
Clc1ccc(-n2cc(-c3ccccc3)c3c(NCCCN4CCOCC4)ncnc32)cc1	0	0	0	0
Cc1ccccc1C(=O)N/N=C/c1ccc(O)c(O)c1	0	0	0	0
Fc1ccc2c(c1)nc(N1CCCCC1)c1nccn12	0	0	0	0
COc1cccc(OC)c1C(=O)Nc1ccc(I)cc1Cl	0	0	0	0
COCCNc1nc(-c2cc(OC)c(OC)c(OC)c2)nc2ccccc12	0	0	0	32
O=[N+]([O-])c1cc(Br)c(Nc2ccccc2)c([N+](=O)[O-])c1	0	0	0	40
CCCNC(=O)Cn1cc(OC)c(=O)cc1CN1CCN(c2ccc(F)cc2)CC1	0	0	0	0
CCOC(=O)C1(N(CC)CC)Sc2cc(C)ccc2NC1=O (stereo not given)	0	0	0	0
COCCCNC(=O)/C(=C/c1ccccc1)NC(=O)c1ccc(C)cc1	0	0	0	0
Cc1ccn2cc(-c3ccccc3Cl)nc2c1	0	0	0	70.7
COc1ccc(-c2noc(C3CCCN(C(=O)c4c(F)cccc4F)C3)n2)cc1OC (stereo not given)	0	0	0	0
O=C(N/N=C/c1cccnc1)c1ccccc1OCc1ccccc1	0	0	0	0
O=C(O)c1cccc(NS(=O)(=O)c2cccs2)c1	0	0	0	0
CN=c1scc(-c2cccs2)n1/N=C/c1ccc[nH]1	0	0	0	87
COC(=O)COc1cccc2c1ccc1c3c(c(=O)oc12)CCCC3	0	0	0	0
SMILES	MITF inh	FBW7 activator	GPR151 ag	TEAD-YAP inh
CCC1=NN2C(=N)/C(=C/c3cc(Br)c(OCCOc4ccc(C)cc4)c(OC)c3)C(=O)N=C2S1	61.3	0	0	0
COc1ccc(-c2csc(Nc3ccccc3OC)n2)c(OC)c1	0	0	0	0
Cc1sc(NC(=O)COc2ccccc2[N+](=O)[O-])nc1-c1ccccc1	0	0	0	0
Cc1ccc2c(c1)Cc1nc3ccccc3nc1-2	0	0	0	65
Nc1cc(=O)[nH]c(S/C=C/c2ccccc2)n1	0	0	0	33.9
C=CCN1C(=O)/C(=C/c2ccc3c(c2)n(C)c(=O)n3C)SC1=S	0	0	0	0
O=c1[nH]c(C2CC2)nc2cc(-c3cnn(-c4ccc(Cl)cc4)c3)ccc12	0	0	0	60
COc1cc(/C=C2/C(=N)N3N=C(c4ccccc4C)SC3=NC2=O)ccc1OCCOc1ccc(C)cc1	0	0	0	0
COc1ccc(C2c3cccn3CCN2C(=S)NC2CCCCC2)cc1OC (stereo not given)	0	0	0	0
Cc1oc2cc(OCCN3CCOCC3)ccc2c(=O)c1-c1ccc(Br)cc1	0	0	0	37
C=CCN1/C(=C/C(=C/c2sc3ccccc3[n+]2CC=C)CC)Sc2ccccc21	52	0	0	83
Cc1cc(C)nc(SCC(=O)Nc2ccccn2)n1	0	0	0	0
O=C(Nc1nc2c(s1)CCCC2)c1cc(Cl)sc1Cl	0	0	0	49
CCCNc1nc(-c2ccc(N3CCOCC3)nc2)nc2c1ncn2-c1ccccc1	0	0	0	0

Screening results: PubChem, The Scripps Research Institute Molecular Screening Center
